PubChem BioAssay AID1159580 (chemical genetic matrix, 2015)
Screen size: about 5,500 compounds; about 2,000 (36%) were called active. About 18% were inconclusive and are not listed. Rule as the data show it: active = normalized growth mostly below about 0.91 (no sharp cut-off); inconclusive = no clear call, values can overlap the other calls; inactive = mostly above about 0.92. The list shows a part of the results.

Assay: chemical genetic growth profiling, strain panel (AID 1159580);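 also: tested at 20 µM; growth read once vehicle control cultures reached saturation at 30 °C; 1 = growth at the plate median or of vehicle wells; lower values mean less growth of the strain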
Settings: growth OD
[1] = S. cerevisiae deletion strains, locus YDL101C, strain DUN1, stronger effect = lower value
[2] = S. cerevisiae deletion strains, locus YHR030C, strain SLT2, stronger effect = lower value

Measured: normalized growth

O=C(NNc1cc(C(F)(F)F)cc(C(F)(F)F)c1)c1cnc2n(c1=O)CCS2
inactive: S. cerevisiae deletion strains, locus YAR019C, strain CDC15, stronger effect = lower value 0.985 | S. cerevisiae deletion strains, locus YBL105C, strain PKC1, stronger effect = lower value 0.987 | S. cerevisiae deletion strains, locus YBR135W, strain CKS1, stronger effect = lower value 0.99 | S. cerevisiae deletion strains, locus YBR136W, strain MEC1, stronger effect = lower value 0.983 | S. cerevisiae deletion strains, locus YBR160W, strain CDC28, stronger effect = lower value 0.99 | S. cerevisiae deletion strains, locus YDL017W, strain CDC7, stronger effect = lower value 0.986 | S. cerevisiae deletion strains, locus YDL028C, strain MPS1, stronger effect = lower value 0.991 | [1] 0.983 | S. cerevisiae deletion strains, locus YDL108W, strain KIN28, stronger effect = lower value 1 | S. cerevisiae deletion strains, locus YDL132W, strain cdc53, stronger effect = lower value 0.998 | S. cerevisiae deletion strains, locus YDL214C, strain PRR2, stronger effect = lower value 0.992 | S. cerevisiae deletion strains, locus YDR052C, strain DBF4, stronger effect = lower value 0.991 | S. cerevisiae deletion strains, locus YDR054C, strain cdc34, stronger effect = lower value 0.993 | S. cerevisiae deletion strains, locus YDR226W, strain ADK1, stronger effect = lower value 0.987 | S. cerevisiae deletion strains, locus YDR477W, strain SNF1, stronger effect = lower value 0.994 | S. cerevisiae deletion strains, locus YER123W, strain YCK3, stronger effect = lower value 0.936 | S. cerevisiae deletion strains, locus YER133W, strain GLC7, stronger effect = lower value 0.977 | S. cerevisiae deletion strains, locus YFL009W, strain cdc4, stronger effect = lower value 0.987 | S. cerevisiae deletion strains, locus YFL029C, strain CAK1, stronger effect = lower value 1 | S. cerevisiae deletion strains, locus YFR003C, strain YPI1, stronger effect = lower value 0.999 | S. cerevisiae deletion strains, locus YFR019W, strain FAB1, stronger effect = lower value 0.982 | S. cerevisiae deletion strains, locus YFR028C, strain CDC14, stronger effect = lower value 0.983 | S. cerevisiae deletion strains, locus YGR040W, strain KSS1, stronger effect = lower value 1 | S. cerevisiae deletion strains, locus YGR052W, strain FMP48, stronger effect = lower value 1.03 | S. cerevisiae deletion strains, locus YGR092W, strain DBF2, stronger effect = lower value 0.961 | [2] 0.939 | S. cerevisiae deletion strains, locus YHR079C, strain IRE1, stronger effect = lower value 0.972 | S. cerevisiae deletion strains, locus YHR082C, strain KSP1, stronger effect = lower value 1.01 | S. cerevisiae deletion strains, locus YHR205W, strain SCH9, stronger effect = lower value 0.938 | S. cerevisiae deletion strains, locus YIL147C, strain SLN1, stronger effect = lower value 0.988 | S. cerevisiae deletion strains, locus YJL095W, strain BCK1, stronger effect = lower value 0.98 | S. cerevisiae deletion strains, locus YJL128C, strain PBS2, stronger effect = lower value 1.02 | S. cerevisiae deletion strains, locus YJL157C, strain FAR1, stronger effect = lower value 0.996 | S. cerevisiae deletion strains, locus YJR016C, strain ILV3, stronger effect = lower value 0.99 | S. cerevisiae deletion strains, locus YJR066W, strain TOR1 (second series), stronger effect = lower value 0.995 | S. cerevisiae deletion strains, locus YJR066W, strain TOR1, stronger effect = lower value 0.974 | S. cerevisiae deletion strains, locus YKL048C, strain ELM1, stronger effect = lower value 0.971 | S. cerevisiae deletion strains, locus YKL067W, strain YNK1, stronger effect = lower value 0.995 | S. cerevisiae deletion strains, locus YKL101W, strain HSL1, stronger effect = lower value 1.01 | S. cerevisiae deletion strains, locus YKL193C, strain SDS22, stronger effect = lower value 0.986 | S. cerevisiae deletion strains, locus YKL203C, strain TOR2, stronger effect = lower value 1.03 | S. cerevisiae deletion strains, locus YLR113W, strain HOG1, stronger effect = lower value 0.883 | S. cerevisiae deletion strains, locus YLR133W, strain CKI1, stronger effect = lower value 1.01 | S. cerevisiae deletion strains, locus YLR403W, strain SFP1, stronger effect = lower value 0.99 | S. cerevisiae deletion strains, locus YML070W, strain DAK1, stronger effect = lower value 0.973 | S. cerevisiae deletion strains, locus YMR001C, strain CDC5, stronger effect = lower value 0.995 | S. cerevisiae deletion strains, locus YMR205C, strain PFK2 (second series), stronger effect = lower value 1.01 | S. cerevisiae deletion strains, locus YMR277W, strain FCP1, stronger effect = lower value 0.992 | S. cerevisiae deletion strains, locus YNL006W, strain LST8, stronger effect = lower value 1 | S. cerevisiae deletion strains, locus YNL020C, strain ARK1, stronger effect = lower value 1 | S. cerevisiae deletion strains, locus YNL161W, strain CBK1, stronger effect = lower value 0.98 | S. cerevisiae deletion strains, locus YNL183C, strain NPR1, stronger effect = lower value 0.962 | S. cerevisiae deletion strains, locus YNL207W, strain RIO2, stronger effect = lower value 0.996 | S. cerevisiae deletion strains, locus YNL222W, strain SSU72, stronger effect = lower value 0.988 | S. cerevisiae deletion strains, locus YNL307C, strain MCK1 (second series), stronger effect = lower value 0.935 | S. cerevisiae deletion strains, locus YOL078W, strain AVO1, stronger effect = lower value 0.992 | S. cerevisiae deletion strains, locus YOL136C, strain PFK27, stronger effect = lower value 0.971 | S. cerevisiae deletion strains, locus YOR061W, strain CKA2, stronger effect = lower value 1.02 | S. cerevisiae deletion strains, locus YOR119C, strain RIO1, stronger effect = lower value 0.983 | S. cerevisiae deletion strains, locus YOR231W, strain MKK1, stronger effect = lower value 0.979 | S. cerevisiae deletion strains, locus YOR329C, strain SCD5, stronger effect = lower value 0.983 | S. cerevisiae deletion strains, locus YPL031C, strain PHO85, stronger effect = lower value 0.983 | S. cerevisiae deletion strains, locus YPL153C, strain RAD53, stronger effect = lower value 0.986 | S. cerevisiae deletion strains, locus YPL204W, strain HRR25, stronger effect = lower value 0.982 | S. cerevisiae deletion strains, locus YPL209C, strain IPL1, stronger effect = lower value 0.984 | S. cerevisiae deletion strains, locus YPL256C, strain CLN2, stronger effect = lower value 0.936 | S. cerevisiae deletion strains, locus YPR025C, strain CCL1, stronger effect = lower value 0.972 | S. cerevisiae deletion strains, locus YPR106W, strain ISR1, stronger effect = lower value 0.995 | S. cerevisiae deletion strains, locus YPR111W, strain DBF20, stronger effect = lower value 0.997 | S. cerevisiae deletion strains, strain NNK1, stronger effect = lower value 0.988 | S. cerevisiae deletion strains, strain TSCII, stronger effect = lower value 0.987

CCOC(=O)c1cnc2n(c1=O)CCS2
active: S. cerevisiae deletion strains, locus YML094W, strain GIM5, stronger effect = lower value 1.13 [resistant]
inactive: S. cerevisiae deletion strains, locus YAL013W, strain DEP1, stronger effect = lower value 1.02 | S. cerevisiae deletion strains, locus YBR229C, strain ROT2, stronger effect = lower value 0.997 | [1] 1.05 | S. cerevisiae deletion strains, locus YDR150W, strain NUM1, stronger effect = lower value 0.965 | S. cerevisiae deletion strains, locus YEL061C, strain CIN8, stronger effect = lower value 1.04 | S. cerevisiae deletion strains, locus YGR078C, strain PAC10, stronger effect = lower value 1.04 | [2] 1.1 | S. cerevisiae deletion strains, locus YHR087W, strain rtc3, stronger effect = lower value 1.02 | S. cerevisiae deletion strains, locus YJR043C, strain POL32, stronger effect = lower value 0.999 | S. cerevisiae deletion strains, locus YJR075W, strain HOC1, stronger effect = lower value 1.01 | S. cerevisiae deletion strains, locus YKL190W, strain CNB1, stronger effect = lower value 0.996 | S. cerevisiae deletion strains, locus YLR039C, strain RIC1, stronger effect = lower value 0.99 | S. cerevisiae deletion strains, locus YLR058C, strain SHM2 (second series), stronger effect = lower value 0.995 | S. cerevisiae deletion strains, locus YLR085C, strain ARP6, stronger effect = lower value 1.06 | S. cerevisiae deletion strains, locus YLR262C, strain YPT6, stronger effect = lower value 0.996 | S. cerevisiae deletion strains, locus YMR219W, strain ESC1, stronger effect = lower value 0.999 | S. cerevisiae deletion strains, locus YMR263W, strain SAP30, stronger effect = lower value 1 | S. cerevisiae deletion strains, locus YNL128W, strain TEP1, stronger effect = lower value 0.997 | S. cerevisiae deletion strains, locus YNL153C, strain GIM3, stronger effect = lower value 1.02 | S. cerevisiae deletion strains, locus YNL298W, strain CLA4 (second series), stronger effect = lower value 1.03 | S. cerevisiae deletion strains, locus YNL322C, strain KRE1, stronger effect = lower value 1.01 | S. cerevisiae deletion strains, locus YNR030W, strain Alg12, stronger effect = lower value 1.08 | S. cerevisiae deletion strains, locus YOL006C, strain TOP1, stronger effect = lower value 1.07 | S. cerevisiae deletion strains, locus YPL055C, strain LGE1, stronger effect = lower value 0.987 | S. cerevisiae deletion strains, locus YPL241C, strain CIN2, stronger effect = lower value 1.01 | S. cerevisiae deletion strains, locus YPR135W, strain CTF4, stronger effect = lower value 1.12 | S. cerevisiae strains, strain wild type, stronger effect = lower value 0.975
